# Test results published in the supplement of paper PMC8728848.
# The sample as a whole holds a higher share of the strongest signals than the screen did.
# B1: rCnSL-A (Clitocybe nebularis) (protein)
# chain: VNPNLPGPNDVFVGFRGTNNIVGAIYEKDGIKDTPLNNGADAEMGPGSYITDGLFTARIFASGSAGNNPGTTATVCKIYASGVQWRGAPKGYIPVAYFGNGPTAEQRRQTYLRTLGLPGTAIRFGNLNTNPGQGPTAPRQMVVPPGPLRSLLKASCFPAADTRLPQTLHYFEKRVDWNIITAADSQTWGH
# How the values were obtained:
# Assay in all cases: glycan array binding signal (z-score within array); higher = stronger binding
# Details in all cases: glycan notation: IUPAC condensed, linker removed
# [1] = target: Fuc(a1-2)Gal
# Method in brief: (§1)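 Glycan array binding is given as a within-array Z-score, which can be read as non-binding when negative. The arrays, 3228 of them, came from the Consortium for Functional Glycomics database and were retained only where the protein sequence was available. Z-scores were averaged across arrays of the same protein sequence at different concentrations or buffers and across linkers.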
# [2] = target: Fuc(a1-2)Gal(b1-3)GalNAc(a1-3)[Fuc(a1-2)]Gal(b1-4)Glc
# Method in brief: as §1
# [3] = target: Fuc(a1-2)[Gal(a1-3)]Gal(b1-4)GlcNAc(b1-3)[Fuc(a1-2)[Gal(a1-3)]Gal(b1-4)GlcNAc(b1-6)]GalNAc
# Method in brief: as §1
# [4] = target: Fuc(a1-2)[Gal(a1-3)]Gal(b1-4)[Fuc(a1-3)]GlcNAc(b1-3)GalNAc
# Method in brief: as §1
# [5] = target: Fuc(a1-2)[GalNAc(a1-3)]Gal(b1-3)GlcNAc(b1-6)GalNAc
# Method in brief: as §1
# [6] = target: Fuc(a1-2)[GalNAc(a1-3)]Gal(b1-4)GlcNAc(b1-3)Gal(b1-4)GlcNAc(b1-3)Gal(b1-4)GlcNAc
# Method in brief: as §1
# [7] = target: Fuc(a1-3)[Gal(b1-4)]GlcNAc(b1-6)GalNAc
# Method in brief: as §1
# [8] = target: Fuc(a1-3)[GalNAc(b1-4)]GlcNAc6S
# Method in brief: as §1
# [9] = target: Gal(a1-4)Gal(b1-4)Glc
# Method in brief: as §1
# [10] = target: Gal(b1-3)Gal(b1-4)GlcNAc
# Method in brief: as §1
# [11] = target: Gal(b1-3)GlcNAc(b1-3)Gal(b1-4)GlcNAc(b1-2)[Gal(b1-3)GlcNAc(b1-3)Gal(b1-4)GlcNAc(b1-6)]Man(a1-6)[Gal(b1-3)GlcNAc(b1-3)Gal(b1-4)GlcNAc(b1-2)Man(a1-3)]Man(b1-4)GlcNAc(b1-4)[Fuc(a1-6)]GlcNAc
# Method in brief: as §1
# [12] = target: Gal(b1-3)GlcNAc(b1-3)Gal(b1-4)GlcNAc(b1-3)Gal(b1-4)GlcNAc(b1-2)[Gal(b1-3)GlcNAc(b1-3)Gal(b1-4)GlcNAc(b1-3)Gal(b1-4)GlcNAc(b1-6)]Man(a1-6)[Gal(b1-3)GlcNAc(b1-3)Gal(b1-4)GlcNAc(b1-3)Gal(b1-4)GlcNAc(b1-2)Man(a1-3)]Man(b1-4)GlcNAc(b1-4)[Fuc(a1-6)]GlcNAc
# Method in brief: as §1
# [13] = target: Gal(b1-4)GlcNAc(b1-2)Man(a1-3)[Gal(b1-4)GlcNAc(b1-2)Man(a1-6)]Man(b1-4)GlcNAc(b1-4)GlcNAc
# Method in brief: as §1
# [14] = target: Gal(b1-4)GlcNAc(b1-2)[Gal(b1-4)GlcNAc(b1-4)]Man(a1-3)[Gal(b1-4)GlcNAc(b1-2)Man(a1-6)]Man(b1-4)GlcNAc(b1-4)GlcNAc
# Method in brief: as §1
# [15] = target: Gal(b1-4)GlcNAc(b1-3)Gal(b1-4)GlcNAc(b1-2)[Gal(b1-4)GlcNAc(b1-3)Gal(b1-4)GlcNAc(b1-6)]Man(a1-6)[Gal(b1-4)GlcNAc(b1-3)Gal(b1-4)GlcNAc(b1-2)Man(a1-3)]Man(b1-4)GlcNAc(b1-4)[Fuc(a1-6)]GlcNAc
# Method in brief: as §1
# [16] = target: Gal(b1-4)GlcNAc(b1-3)Gal(b1-4)GlcNAc(b1-3)Gal(b1-4)GlcNAc(b1-2)[Gal(b1-4)GlcNAc(b1-3)Gal(b1-4)GlcNAc(b1-3)Gal(b1-4)GlcNAc(b1-6)]Man(a1-6)[Gal(b1-4)GlcNAc(b1-3)Gal(b1-4)GlcNAc(b1-3)Gal(b1-4)GlcNAc(b1-2)Man(a1-3)]Man(b1-4)GlcNAc(b1-4)[Fuc(a1-6)]GlcNAc
# Method in brief: as §1
# [17] = target: Gal(b1-4)GlcNAc(b1-3)Gal(b1-4)GlcNAc(b1-3)Gal(b1-4)GlcNAc(b1-3)Gal(b1-4)GlcNAc(b1-2)Man(a1-3)[Gal(b1-4)GlcNAc(b1-3)Gal(b1-4)GlcNAc(b1-3)Gal(b1-4)GlcNAc(b1-3)Gal(b1-4)GlcNAc(b1-2)Man(a1-6)]Man(b1-4)GlcNAc(b1-4)GlcNAc
# Method in brief: as §1
# [18] = target: Gal(b1-4)GlcNAc(b1-3)Gal(b1-4)GlcNAc(b1-3)Gal(b1-4)GlcNAc(b1-3)Gal(b1-4)GlcNAc(b1-2)Man(a1-3)[Gal(b1-4)GlcNAc(b1-3)Gal(b1-4)GlcNAc(b1-3)Gal(b1-4)GlcNAc(b1-3)Gal(b1-4)GlcNAc(b1-2)Man(a1-6)]Man(b1-4)GlcNAc(b1-4)[Fuc(a1-6)]GlcNAc
# Method in brief: as §1
# [19] = target: Gal(b1-4)GlcNAc(b1-3)Gal(b1-4)GlcNAc(b1-3)Gal(b1-4)GlcNAc(b1-3)Gal(b1-4)GlcNAc(b1-2)[Gal(b1-4)GlcNAc(b1-3)Gal(b1-4)GlcNAc(b1-3)Gal(b1-4)GlcNAc(b1-3)Gal(b1-4)GlcNAc(b1-6)]Man(a1-6)[Gal(b1-4)GlcNAc(b1-3)Gal(b1-4)GlcNAc(b1-3)Gal(b1-4)GlcNAc(b1-3)Gal(b1-4)GlcNAc(b1-2)Man(a1-3)]Man(b1-4)GlcNAc(b1-4)[Fuc(a1-6)]GlcNAc
# Method in brief: as §1
# [20] = target: Gal(b1-4)GlcNAc(b1-3)Gal(b1-4)GlcNAc(b1-3)Gal(b1-4)GlcNAc(b1-3)Gal(b1-4)GlcNAc(b1-3)Gal(b1-4)GlcNAc(b1-2)Man(a1-3)[Gal(b1-4)GlcNAc(b1-3)Gal(b1-4)GlcNAc(b1-3)Gal(b1-4)GlcNAc(b1-3)Gal(b1-4)GlcNAc(b1-3)Gal(b1-4)GlcNAc(b1-2)Man(a1-6)]Man(b1-4)GlcNAc(b1-4)GlcNAc
# Method in brief: as §1
# [21] = target: Gal(b1-4)GlcNAc(b1-3)Gal(b1-4)GlcNAc(b1-3)Gal(b1-4)GlcNAc(b1-3)Gal(b1-4)GlcNAc(b1-3)Gal(b1-4)GlcNAc(b1-2)Man(a1-3)[Gal(b1-4)GlcNAc(b1-3)Gal(b1-4)GlcNAc(b1-3)Gal(b1-4)GlcNAc(b1-3)Gal(b1-4)GlcNAc(b1-3)Gal(b1-4)GlcNAc(b1-2)Man(a1-6)]Man(b1-4)GlcNAc(b1-4)[Fuc(a1-6)]GlcNAc
# Method in brief: as §1
# [22] = target: Gal(b1-4)GlcNAc(b1-3)Gal(b1-4)GlcNAc(b1-3)Gal(b1-4)GlcNAc(b1-3)Gal(b1-4)GlcNAc(b1-3)Gal(b1-4)GlcNAc(b1-2)[Gal(b1-4)GlcNAc(b1-3)Gal(b1-4)GlcNAc(b1-3)Gal(b1-4)GlcNAc(b1-3)Gal(b1-4)GlcNAc(b1-3)Gal(b1-4)GlcNAc(b1-6)]Man(a1-6)[Gal(b1-4)GlcNAc(b1-3)Gal(b1-4)GlcNAc(b1-3)Gal(b1-4)GlcNAc(b1-3)Gal(b1-4)GlcNAc(b1-3)Gal(b1-4)GlcNAc(b1-2)Man(a1-3)]Man(b1-4)GlcNAc(b1-4)[Fuc(a1-6)]GlcNAc
# Method in brief: as §1
binder,measurement,setting,value
B1,glycan array binding signal (z-score),[1],-0.225
same,glycan array binding signal (z-score),[2],-0.137
same,glycan array binding signal (z-score),[3],-0.176
same,glycan array binding signal (z-score),[4],-0.339
same,glycan array binding signal (z-score),[5],-0.306
same,glycan array binding signal (z-score),[6],-0.002
same,glycan array binding signal (z-score),[7],-0.093
same,glycan array binding signal (z-score),[8],-0.255
same,glycan array binding signal (z-score),[9],-0.211
same,glycan array binding signal (z-score),[10],-0.132
same,glycan array binding signal (z-score),[11],1.95
same,glycan array binding signal (z-score),[12],3.37
same,glycan array binding signal (z-score),[13],-0.203
same,glycan array binding signal (z-score),[14],2.67
same,glycan array binding signal (z-score),[15],3.11
same,glycan array binding signal (z-score),[16],5.46
same,glycan array binding signal (z-score),[17],8.55
same,glycan array binding signal (z-score),[18],2.68
same,glycan array binding signal (z-score),[19],10.3
same,glycan array binding signal (z-score),[20],2.36
same,glycan array binding signal (z-score),[21],5.05
same,glycan array binding signal (z-score),[22],13.6
